This note sets out measurements from article PMC5540273 (PLoS ONE, 2017).

Settings in all cases: concentration: 1 μM, replicates: in singlicate; n = 1
The subject of experiment [1] is TLK1.
For experiment [2], the system named is TLK2.
Experiment [3] relates to TNIK.
For experiment [4], the system named is TNK1.
Experiment [5] has as its system TNK2.
Experiment [6] relates to TNNI3K.
Experiment [7] deals with T1, TRKA.
T1 construct: gene NTRK1

Experiment [8] deals with TRKB.
Experiment [9] has as its system T2, TRKC.
T2 construct: gene NTRK3

Experiment [10] relates to TRPM6.
The subject of experiment [11] is TSSK1B.
For experiment [12], the system named is TSSK3.
Experiment [13] has as its system TTK.
For experiment [14], the system named is TXK.
Experiment [15] deals with TYK2(JH1domain-catalytic).
For experiment [16], the system named is TYK2(JH2domain-pseudokinase).
For experiment [17], the system named is TYRO3.
The subject of experiment [18] is ULK1.
Experiment [19] has as its system ULK2.
The subject of experiment [20] is ULK3.

SMILES strings stand for the structures.
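Note: KINOMEscan kinase panel screen.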

As for `O=c1cc(N2CCOCC2)nc2n(Cc3ccccc3F)ccn12` [GSK2297428], the “%Inh” value in experiment [1] was 0%; in experiment [2], 0%; in experiment [3], 0%; in [4], 0%; in [5] it was 4%; in experiment [6], 0%. For the same compound, the “%Inh” value in experiment [7] came to 0%; in [8] it was 0%; in [9] it was 0%; in experiment [10] it was 0%; in experiment [11], 0%; in [12] it was 13%. Besides, the “%Inh” value in [13], in [14], in [15], in experiment [16], in experiment [17] and in [18] was 0% each time. The “%Inh” value in experiment [19] and in experiment [20] was 0% throughout.
Consider `Fc1ccc(-c2nc[nH]c2-c2ccncc2)cc1` [SB-217360], for which the “%Inh” value in [1] was 0%; in experiment [2], 0%; in [3], 51%; in experiment [4] it was 0%; in [5], 0%; in [6] it was 0%. Besides, the “%Inh” value in [7] was determined as 0%; in [8], 0%; in [9], 4%; in [10], 6%; in experiment [11], 0%; in experiment [12], 0%. For the same compound, the “%Inh” value in experiment [13] was found to be 0%; in [14] it was 0%; in [15], 2%; in [16] it was 22%; in [17], 0%; in experiment [18], 20%. Further, the “%Inh” value in [19] is recorded as 27%; in experiment [20] it was 16%.
As for `Cc1c(Cn2c(C)c(C)n3c(=O)cc(N4CCOCC4)nc23)cccc1C(F)(F)F` [GSK2328680], the “%Inh” value in experiment [1] is recorded as 0%; in experiment [2] it was 0%; in experiment [3], 0%; in experiment [4], 0%; in experiment [5], 13%; in experiment [6], 0%. The “%Inh” value in experiment [7] is on record as 12%; in experiment [8] it was 0%; in experiment [9], 21%; in [10] it was 0%; in experiment [11], 11%; in [12], 7%. For the same compound, the “%Inh” value in [13] is listed as 0%; in [14] it was 20%; in experiment [15], 5%; in experiment [16] it was 4%; in [17], 0%; in experiment [18], 9%. Besides, the “%Inh” value in experiment [19] is 0%; in experiment [20] it was 14%.
As for `CS(=O)(=O)CCNCc1nc(-c2ccc3ncnc(Nc4ccc(OCc5ccccc5)c(Cl)c4)c3c2)cs1.Cl` [GW582764], the “%Inh” value came to 0% in experiment [1]; 0% in experiment [2]; 0% in experiment [3]; 4% in [4]; 14% in experiment [5]; 0% in experiment [6]. Further, the “%Inh” value in experiment [7] worked out at 0%; in experiment [8], 41%; in [9], 54%; in experiment [10], 0%; in [11], 19%; in [12], 8%. The “%Inh” value was 0% in experiment [13]; 6% in experiment [14]; 30% in experiment [15]; 35% in experiment [16]; 0% in experiment [17]; 5% in [18]. Besides, the “%Inh” value in [19] is reported as 0%; in [20], 3%.
`CC(C)c1ccc(O)cc1Nc1ccnc2ccc(C(F)(F)F)cc12` [GW482059]: the “%Inh” value in experiment [1] is 0%; in experiment [2] it was 0%; in experiment [3] it was 0%; in experiment [4], 0%; in [5] it was 0%; in [6], 71%. Moreover, the “%Inh” value in experiment [7] was 12%; in experiment [8], 11%; in experiment [9], 37%; in experiment [10], 1%; in [11], 0%; in [12] it was 3%. Besides, the “%Inh” value in experiment [13] worked out at 2%; in experiment [14], 19%; in experiment [15], 23%; in [16], 0%; in experiment [17], 0%; in [18], 20%. Also, the “%Inh” value came to 0% in [19] and 8% in experiment [20].
On to `CNc1nc(-c2ccc3c(N)n[nH]c3c2)cc(N2C[C@@H](C(=O)NC3CCCCC3)OC[C@H]2C)n1` [GSK2375584], for which the “%Inh” value in [1] amounted to 17%; in experiment [2], 5%; in experiment [3], 8%; in experiment [4], 13%; in experiment [5], 17%; in experiment [6] it was 2%. For the same compound, the “%Inh” value is listed as 11% in experiment [7]; 0% in experiment [8]; 0% in [9]; 0% in [10]; 0% in [11]; 23% in [12]. The “%Inh” value in experiment [13] turned out to be 7%; in [14], 0%; in experiment [15], 0%; in [16] it was 12%; in experiment [17], 0%; in [18], 0%. Moreover, the “%Inh” value in [19] and in [20] was 0% in each case.
On to `CC[C@@H]1CO[C@H](C(=O)Nc2ccccc2)CN1c1cc(-c2ccc3c(N)n[nH]c3c2)nc(NC)n1` [GSK2376236], for which the “%Inh” value is on record as 21% in experiment [1]; 0% in experiment [2]; 0% in experiment [3]; 4% in experiment [4]; 0% in experiment [5]; 17% in [6]. The “%Inh” value in experiment [7] is given as 9%; in experiment [8], 0%; in [9], 0%; in [10], 35%; in experiment [11], 0%; in experiment [12] it was 13%. In addition, the “%Inh” value is reported as 0% in [13]; 0% in [14]; 0% in [15]; 0% in experiment [16]; 0% in [17]; 13% in experiment [18]. Besides, the entries for the “%Inh” value in experiment [19] and in experiment [20] were 10% and 4%, respectively.
Take `Cc1nccc(-c2c(-c3ccc(F)cc3)ncn2CCCN2CCOCC2)n1.Cl` [SB-282975]: the “%Inh” value was determined as 0% in [1]; 0% in experiment [2]; 0% in experiment [3]; 37% in [4]; 26% in experiment [5]; 0% in experiment [6]. Also, the “%Inh” value worked out at 0% in experiment [7]; 0% in experiment [8]; 16% in [9]; 0% in experiment [10]; 3% in experiment [11]; 43% in experiment [12]. In addition, the “%Inh” value in experiment [13] was 0%; in experiment [14], 31%; in experiment [15], 42%; in experiment [16], 28%; in [17], 14%; in experiment [18], 9%. The results for the “%Inh” value in [19] and in experiment [20] were 26% and 20%, respectively.
`Cc1cnc(N)c(/C=C/c2cncc(C(=O)NCCc3ccc(Cl)cc3Cl)c2)c1.Cl` [GSK190937]: the “%Inh” value in experiment [1] turned out to be 0%; in experiment [2], 0%; in [3], 9%; in experiment [4], 0%; in experiment [5], 11%; in experiment [6] it was 0%. Further, the “%Inh” value in [7] is recorded as 35%; in experiment [8] it was 0%; in experiment [9], 0%; in [10] it was 0%; in experiment [11], 6%; in experiment [12], 0%. The “%Inh” value in [13] is recorded as 0%; in experiment [14], 4%; in experiment [15], 0%; in [16], 9%; in experiment [17], 0%; in experiment [18] it was 0%. Besides, the “%Inh” value in experiment [19] and in [20] was 0% in each case.
Consider `CCn1c(-c2ccccc2)nc2cnccc21` [SB-733416], for which the “%Inh” value is listed as 0% in experiment [1]; 0% in experiment [2]; 0% in experiment [3]; 31% in experiment [4]; 17% in experiment [5]; 16% in experiment [6]. Also, the “%Inh” value in [7] worked out at 0%; in [8], 0%; in [9], 25%; in [10] it was 0%; in [11], 32%; in [12] it was 14%. The “%Inh” value in [13] is reported as 0%; in [14], 9%; in experiment [15], 24%; in [16], 45%; in experiment [17] it was 0%; in experiment [18] it was 20%. In addition, the “%Inh” value worked out at 0% in [19] and 14% in [20].
For `O=C(Nc1n[nH]c2cc(-c3ccsc3)ccc12)C1CC1` [SB-732932], the “%Inh” value turned out to be 0% in [1]; 0% in experiment [2]; 61% in experiment [3]; 0% in experiment [4]; 8% in experiment [5]; 0% in experiment [6]. For the same compound, the “%Inh” value in [7] came out at 87%; in experiment [8], 39%; in [9], 38%; in [10], 0%; in experiment [11], 13%; in experiment [12], 27%. Further, the “%Inh” value in [13] amounted to 35%; in [14], 5%; in [15], 9%; in experiment [16], 0%; in experiment [17] it was 14%; in experiment [18], 21%. Further, the “%Inh” value is recorded as 6% in [19] and 32% in experiment [20].
For `Cc1ccc(NC(=O)Nc2ccc(Cl)c(C(F)(F)F)c2)cc1-c1ccc(C(=O)Nc2ccncc2)cc1` [GSK1398470], the “%Inh” value in experiment [1] came out at 20%; in experiment [2], 8%; in [3], 9%; in experiment [4], 20%; in [5], 10%; in [6], 64%. Also, the “%Inh” value in [7] was 11%; in [8] it was 0%; in experiment [9] it was 0%; in [10] it was 6%; in experiment [11], 0%; in experiment [12], 9%. Further, the “%Inh” value is listed as 32% in experiment [13]; 0% in experiment [14]; 0% in experiment [15]; 0% in [16]; 0% in [17]; 44% in experiment [18]. Besides, the “%Inh” value in [19] worked out at 0%; in experiment [20] it was 51%.
On to `CN1c2ccc(-c3ccc(C(N)=O)cc3)cc2-c2[nH]ncc2S1(=O)=O`, for which the “%Inh” value in experiment [1] is listed as 36%; in [2], 0%; in experiment [3], 45%; in experiment [4], 24%; in experiment [5], 0%; in experiment [6] it was 0%. Further, the “%Inh” value was found to be 0% in experiment [7]; 0% in experiment [8]; 0% in experiment [9]; 13% in [10]; 0% in experiment [11]; 0% in experiment [12]. Moreover, the “%Inh” value in [13] turned out to be 5%; in [14], 0%; in experiment [15], 45%; in [16], 83%; in experiment [17], 0%; in experiment [18], 0%. The “%Inh” value in experiment [19] was determined as 9%; in experiment [20], 6%.
Consider `Cc1ccccc1-c1cc(-c2c[nH]nc2-c2ccccn2)ccn1` [GW680061], for which the “%Inh” value came out at 0% in [1]; 0% in [2]; 8% in experiment [3]; 0% in experiment [4]; 16% in experiment [5]; 0% in [6]. For the same compound, the “%Inh” value in experiment [7] turned out to be 0%; in [8], 0%; in experiment [9] it was 16%; in experiment [10], 0%; in [11], 1%; in [12] it was 15%. The “%Inh” value was found to be 6% in experiment [13]; 0% in experiment [14]; 0% in experiment [15]; 18% in [16]; 35% in [17]; 0% in experiment [18]. The “%Inh” value in experiment [19] is reported as 0%; in [20], 13%.
For the compound `Cc1ccccc1Cn1ccn2c(=O)cc(N3CCOCC3)nc12` [GSK2269905], the “%Inh” value is 0% in experiment [1]; 0% in experiment [2]; 0% in experiment [3]; 6% in experiment [4]; 32% in experiment [5]; 4% in experiment [6]. Further, the “%Inh” value in [7] is 0%; in experiment [8], 0%; in experiment [9], 0%; in experiment [10], 2%; in experiment [11], 10%; in [12], 0%. Further, the “%Inh” value in experiment [13] came out at 5%; in [14], 7%; in experiment [15], 0%; in experiment [16] it was 0%; in experiment [17], 0%; in [18] it was 16%. Moreover, the “%Inh” value is listed as 0% in [19] and 9% in experiment [20].
